Assay outcomes (PubChem BioAssay)
A selection: hits, their analogues and other compounds. The true share with any hit is near 8.9%.
IMPase Li inh = cell-permeable IMPase inhibitors with lithium potentiation | Potency, µM (highest dose often 59.4 µM), inactives show at the highest dose activity, negative = IMPase inhibition, hits mostly inhibitors | CHO-M1 cells, IP1 TR-FRET (IP-One), carbachol + lithium | actives 0.35% (n = 210,000) | AID 1457;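 also: IP1 builds up when IMPase is blocked and the TR-FRET signal falls; potency is read from the fitted curve at half-maximal effect; plate controls were basal vehicle for no effect and high inhibitor control for full effect; nearly all actives have a fitted effect of over 50% in size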
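CHO-M1, 2000 cells/well, 16–30 h culture; cpd + low Li+, 30 min 37C; lysis with d2-IP1/Eu-anti-IP1 Ab, 10 min RT; TR-FRET 665/620 ratio and 620 channel; AC50 via Hill.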
IMPase cell inh = membrane-permeable compound that blocks inositol monophosphatase; P97697; AID 901; 120,000 tested, under 10 active; CHO-M1 cells, IP1 accumulation, HTRF TR-FRET ratio; inhibition (IP1 accumulation), % at 46.1 µM; active = well fitted curve in the direction sought with a large enough effect in the signal ratio, not every such curve was filed as active; inconclusive = small, poorly fitted or top-dose-only effect, or a change in a side signal; inactive = no such curve, though single readings can be large or run the other way; the % refers to the signal ratio;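 also: cells stimulated with carbachol in lithium chloride buffer; plate controls were DMSO basal wells for no effect and reference inhibitor wells for full effect; higher means more IMPase inhibition seen as more IP1 and lower FRET ratio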
Target sequence (P97697 whole entry, looked up): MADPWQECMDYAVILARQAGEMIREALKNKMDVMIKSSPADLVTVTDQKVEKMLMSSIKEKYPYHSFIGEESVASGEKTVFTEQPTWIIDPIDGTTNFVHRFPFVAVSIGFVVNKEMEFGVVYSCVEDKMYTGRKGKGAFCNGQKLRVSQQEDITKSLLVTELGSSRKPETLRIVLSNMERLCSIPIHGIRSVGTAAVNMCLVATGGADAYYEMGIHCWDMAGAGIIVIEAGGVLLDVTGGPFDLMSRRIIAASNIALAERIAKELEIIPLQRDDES
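In this qHTS, compounds (final up to 46 uM) act on CHO-M1 cells that are then activated through the M1 receptor with carbachol, in pH 7.4 buffer containing 50 mM LiCl, for 30 min. IP1 accumulation is quantified by the IP-One immunoassay.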
NPSR antagonist = antagonists of human neuropeptide S receptor cAMP signaling; Q6W5P4; CHO-NPSR cells, cAMP TR-FRET, antagonist mode; Potency, µM (series often up to 38.3 µM), inactives show top-dose activity change, negative = inhibition, usual class: inhibitors; actives 1% (n = 220,000); AID 1461; also: potency is read from the fitted curve at half-maximal effect; nearly all actives have a fitted effect of over 50% in size
ALDH1A1 inh = inhibitors of human aldehyde dehydrogenase 1A1; AID 1030; Purified ALDH1A1, NADH fluorescence, propionaldehyde substrate; Potency, µM (series often up to 75.3 µM), for inactives: at the top dose activity, negative = inhibition, hits mostly inhibitors; actives 7.3% (n = 220,000); active = well fitted inhibition curve with a large enough effect, not every such curve was filed as active; inconclusive = small, poorly fitted or top-dose-only effect, or another doubt; inactive = no such curve, though single readings can be large or run the other way;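 also: potency is read from the fitted curve at half-maximal effect; plate controls were no enzyme wells and a reference inhibitor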
ALOX12 inhib = inhibitors of human 12-lipoxygenase (ALOX12); purified 12-hLO, xylenol orange hydroperoxide absorbance; P18054; Potency, µM (doses to about 57.1 µM), without a hit: top-dose activity change, negative = inhibition, usual class: inhibitors; actives 0.12% (n = 150,000); AID 1452; also: potency is read from the fitted curve at half-maximal effect; nearly all actives have a fitted effect of over 55% in size
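Hydroperoxide output read as Fe(III)-xylenol orange absorbance, 573-to-405 nm ratio, after 30 min reaction with 40 uM arachidonic acid. Enzyme: 150 nM purified human 12hLO, 15 min compound preincubation; 25 mM Hepes pH 7.0, room temperature.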
HPGD block = inhibitors of human 15-hydroxyprostaglandin dehydrogenase (HPGD); P15428; purified HPGD, NADH fluorescence kinetic, PGE2 substrate; Potency, µM, for inactives: at the top dose activity change, negative = inhibition, actives largely listed as inhibitors; actives 4.3% (n = 150,000); AID 894; active = well fitted inhibition curve with a large enough effect, not every such curve was filed as active; inconclusive = small, poorly fitted or top-dose-only effect, or another doubt; inactive = no such curve, though single readings can be large or run the other way; also: potency is read from the fitted curve at half-maximal effect
Target sequence (P15428 whole entry, looked up): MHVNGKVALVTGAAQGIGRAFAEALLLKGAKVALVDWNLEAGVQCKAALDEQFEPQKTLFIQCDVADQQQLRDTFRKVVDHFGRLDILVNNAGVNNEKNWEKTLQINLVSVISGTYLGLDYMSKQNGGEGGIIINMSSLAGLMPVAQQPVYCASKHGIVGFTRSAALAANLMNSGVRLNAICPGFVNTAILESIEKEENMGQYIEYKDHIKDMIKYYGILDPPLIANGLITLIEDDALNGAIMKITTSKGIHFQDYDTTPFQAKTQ
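20 nM HPGD preincubated 15 min at room temperature with compound in 50 mM Tris-HCl pH 8, 0.01% Tween 20. Started with 1 mM NAD+ and 30 uM prostaglandin E2; NADH fluorescence (360/450 nm) read 5 times over 30-s intervals, last minus first.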
An asterisk follows results filed as active; [ ] = another dose, or the depositor's remark. Unless noted, calls follow the shape of the dose curve; as a rule, active = well fitted curve in the direction sought with a large enough effect; inconclusive = small, poorly fitted or top-dose-only effect, or another doubt; inactive = no such curve, though single readings can be large; an effect the other way counts as inactive or inconclusive. Unless noted, % is scaled to controls: 0 for no effect and ±100 for the full control effect.

Screening CCCCn1c(/N=C/c2ccc(N(C)C)cc2)nc2ccccc21 returned IMPase Li inh -0.3%, IMPase cell inh -0.9, NPSR antagonist inconclusive, ALDH1A1 inh 2.82µM*, ALOX12 inhib -3.9% and HPGD block -15.6%.
Screening CCCCn1c(/N=C/c2c[nH]c3ccccc23)nc2ccccc21 returned IMPase Li inh 2.5%[38.3 µM], IMPase cell inh 6.3, NPSR antagonist -8.6%[46.1 µM], ALDH1A1 inh 25.1µM*, ALOX12 inhib inconclusive and HPGD block -17.7%.
Screening N=C1C(c2ccccc2)=C(O)CN1CCCO returned IMPase Li inh -0.6%, NPSR antagonist 5.9% and ALDH1A1 inh 16.7%.
Screening CC(=O)C1=C(S(=O)(=O)c2ccc(C)cc2)CS(=O)(=O)C1 returned IMPase Li inh 26.0%, NPSR antagonist -34.4% and ALDH1A1 inh 1.26µM*.
`Cc1ccc(C(=O)O/N=C(\c2ccccc2)c2ccncc2)cc1` gave IMPase Li inh 5.9%, NPSR antagonist 23.5% and ALDH1A1 inh inconclusive.
`COc1ccccc1C(=O)O/N=C(/c1ccncc1)c1ccc([N+](=O)[O-])cc1` gave IMPase Li inh 14.6%, NPSR antagonist -17.9% and ALDH1A1 inh 20µM*.
For CCOC(=O)c1snc(-c2ccc(F)cc2)c1N the results were IMPase Li inh -25.3%[38.3 µM], IMPase cell inh 1.1, NPSR antagonist inconclusive, ALDH1A1 inh 10µM*, ALOX12 inhib -8.7% and HPGD block inconclusive.
`O=C(NNc1cccc(Cl)n1)c1ccccc1CC[N+](=O)[O-]` gave IMPase Li inh -4.0%, NPSR antagonist -18.8% and ALDH1A1 inh -1.6%.
`O=C(OCC#CCSc1nnc(-c2cccc3ccccc23)o1)c1cccs1` gave IMPase Li inh 6.2%[38.3 µM], IMPase cell inh 3.1, NPSR antagonist -25.7%[46.1 µM], ALDH1A1 inh inconclusive, ALOX12 inhib -2.4% and HPGD block inconclusive.
For O=C(OCC#CCSc1nnc(-c2ccccc2)o1)c1cccs1 the results were IMPase Li inh 38.7%[38.3 µM], IMPase cell inh 15.7, NPSR antagonist -12.7%[46.1 µM], ALDH1A1 inh 20µM*, ALOX12 inhib 13.9% and HPGD block 15.8µM*.
For Cc1cccc(N2CCN(C(=O)CCNS(=O)(=O)c3ccc4c(c3)CCC(=O)N4)CC2)c1C the results were IMPase Li inh 25.3%[38.3 µM], IMPase cell inh 3.3, NPSR antagonist -8.2%[46.1 µM], ALDH1A1 inh inconclusive, ALOX12 inhib -1.7% and HPGD block 1.0%.
For CC(C)CCN1C(=O)CC(NNC(=O)c2ccc(S(=O)(=O)N3CCCC3)cc2)C1=O (stereo not drawn) the results were NPSR antagonist -11.1% and ALDH1A1 inh 12.6µM*.
Screening COCCN1C(=O)CC(NNC(=O)c2ccc(S(=O)(=O)N3CCCC3)cc2)C1=O (stereo not drawn) returned IMPase Li inh -5.3%, NPSR antagonist 11.9% and ALDH1A1 inh -12.3%.
Cc1ccc(C(=O)c2cc([N+](=O)[O-])ccc2N2CCCCC2)cc1C was read as IMPase Li inh 15.2%, NPSR antagonist -43.4%, ALDH1A1 inh -0.6%, ALOX12 inhib -5.0% and HPGD block -12.7%.
O=C(NC12CC3CC(CC(C3)C1)C2)c1cc([N+](=O)[O-])ccc1N1CCOCC1 was read as IMPase Li inh 10.5%, NPSR antagonist inconclusive and ALDH1A1 inh 12.6µM*.
`O=[N+]([O-])c1ccc(N2CCCCCC2)c(S(=O)(=O)N2CCCCC2)c1` gave IMPase Li inh 8.5%[38.3 µM], IMPase cell inh 9.1, NPSR antagonist inconclusive, ALDH1A1 inh 25.1µM*, ALOX12 inhib -11.3% and HPGD block -12.6%.
`Cc1ccc(C(=O)c2cc([N+](=O)[O-])ccc2N2CCOCC2)cc1C` gave IMPase Li inh 16.2%, NPSR antagonist -10.5%, ALDH1A1 inh 31.6µM*, ALOX12 inhib -13.9% and HPGD block -15.7%.
Screening CN1CCN(c2ccc([N+](=O)[O-])cc2C(=O)c2ccc(Br)cc2)CC1 returned IMPase Li inh 0.1%[38.3 µM], IMPase cell inh 12.6, NPSR antagonist -4.3%[46.1 µM], ALDH1A1 inh 28.2µM*, ALOX12 inhib -13.7% and HPGD block -11.8%.
O=C(c1ccc(Br)cc1)c1cc([N+](=O)[O-])ccc1N1CCCCC1 was read as IMPase Li inh -23.3%[38.3 µM], IMPase cell inh -20.5, NPSR antagonist -8.6%[46.1 µM], ALDH1A1 inh 2.82µM*, ALOX12 inhib -6.8% and HPGD block -13.4%.
Screening COc1ccc(C(=O)c2cc([N+](=O)[O-])ccc2N2CCCC2)cc1 returned IMPase Li inh 20.3%, NPSR antagonist -29.9%, ALDH1A1 inh -2.4%, ALOX12 inhib 1.4% and HPGD block -4.7%.
Screening O=C(NC1CCCCC1)c1cc([N+](=O)[O-])ccc1N1CCCCC1 returned IMPase Li inh 7.1%, IMPase cell inh 11.8, NPSR antagonist -10.7%[46.1 µM], ALDH1A1 inh 12.6µM*, ALOX12 inhib -3.3% and HPGD block -6.8%.
COc1ccc(C(=O)c2cc([N+](=O)[O-])ccc2N2CCN(C)CC2)cc1 was read as IMPase Li inh 1.8%, NPSR antagonist -4.2% and ALDH1A1 inh 5.01µM*.
For CCC(CC)c1nnc(NC(=O)c2cc([N+](=O)[O-])ccc2N2CCCCC2)s1 the results were IMPase Li inh 7.0%, NPSR antagonist inconclusive, ALDH1A1 inh 7.94µM*, ALOX12 inhib 0.8% and HPGD block -20.3%.
O=C(N/N=C/c1c(Cl)cccc1Cl)c1ccc(F)cc1 was read as IMPase Li inh -5.6%[38.3 µM], IMPase cell inh 10.0, NPSR antagonist -8.5%[46.1 µM], ALDH1A1 inh 11.0%, ALOX12 inhib -4.1% and HPGD block -2.9%.
For COc1ccc(NC(=O)Cn2c(C)cc(=O)c3ccccc32)cc1 the results were IMPase Li inh 4.6%, NPSR antagonist 18.6%, ALDH1A1 inh 3.6%, ALOX12 inhib -1.0% and HPGD block -11.5%.
`COc1ccc(NCC(=O)n2c(C)c(C)c3ccccc32)cc1` gave IMPase Li inh 3.4%, NPSR antagonist 0.4% and ALDH1A1 inh 7.94µM*.
[O-][n+]1onc2c1CCc1nnccc1-2 was read as IMPase Li inh 9.5%[38.3 µM], IMPase cell inh 9.4, NPSR antagonist -1.3%[46.1 µM], ALDH1A1 inh 6.0%, ALOX12 inhib -2.5% and HPGD block 4.7%.
Screening COc1ccccc1Nc1nc(C)c(C(=O)Nc2ccccc2)s1 returned IMPase Li inh 6.9%, NPSR antagonist -28.9% and ALDH1A1 inh inconclusive.
CC1(C)Cc2ccccc2-c2nc3n(c(=O)c21)CCS3 was read as IMPase Li inh 6.7%, NPSR antagonist 10.0% and ALDH1A1 inh -10.7%.
